This is an account of results in PubChem BioAssay (EPA / NIEHS).

Results filed as inconclusive are left out. Calls of active or inactive are those of the source. Rule for the calls, unless noted: active = hit-call score of the fitted dose curve at least 0.9, where 1 is the maximum; inactive = score below 0.9.

Experiment [1] can be described thus: ACEA_ER_80hr: ACEA Biosciences xCELLigence Real-Time Cell Analysis on Estrogen Receptor Agonism for Proliferation (AID 2282667; active = hit-call score of the fitted dose curve at least 0.9, where 1 is the maximum). The note with it: T47D proliferation, impedance (xCELLigence), 80 h. Summed up:
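T47D human breast cells were seeded on electrode plates, monitored overnight, then exposed continuously to compounds in eight-point 1:4 dilutions from 100 uM (max 0.5% DMSO). Impedance-based growth was read at 80 h, fitted upward relative to DMSO.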

A short description of experiment [2]: ATG_CRE_CIS: Attagene CIS-FACTORIAL HepG2 Assay for human cAMP Responsive Element (CRE) binding protein 3 (AID 2282926). The note with it: HepG2 CRE cis-reporter, Attagene multiplexed mRNA; actives raise or lower the signal. In short, it runs like this: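 HepG2 cells transiently transfected with a multiplexed reporter library (CRE-driven unit among them) were dosed for 24 h. Reporter mRNA was quantified by RT-PCR, fluorescent labelling, HpaI digestion and capillary electrophoresis, with bidirectional fitting against DMSO baseline.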

Experiment [3] addresses CCAAT/enhancer-binding protein beta (Homo sapiens) (UniProt P17676). Nature of the experiment: ATG_C_EBP_CIS: Attagene CIS-FACTORIAL HepG2 Assay for human CCAAT/Enhancer Binding Protein (C/EBP) beta (AID 2282927). The note with it: HepG2 Attagene cis-factorial transcription factor reporter; actives raise or lower the signal. Summed up: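 Endogenous transcription factor activity in human liver HepG2 cells is inferred from induction of a CEBPB-linked reporter mRNA. Exposure lasts 24 h; activity is fitted in both directions relative to DMSO.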

A short description of experiment [4]: ATG_CMV_CIS: Attagene CIS-FACTORIAL HepG2 Assay for human CMV (Internal Marker) (AID 2282928).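 Note: endpoint acts as a background internal control marker rather than a target.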 The note with it: HepG2 CMV promoter reporter, transcription factor profiling; actives raise or lower the signal. Summed up: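 Cell system: HepG2, transiently transfected multiple reporter units under cis promoters. Exposure: 24 h. Detection: RT-PCR, FAM labeling, HpaI digestion, capillary electrophoresis. Analysis: bidirectional, DMSO baseline.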

A short description of experiment [5]: ATG_AP_1_CIS: Attagene CIS-FACTORIAL HepG2 Assay for human Activator Protein 1 (AP-1) (AID 2282931). As to conditions: HepG2 Attagene cis-factorial AP-1 reporter mRNA; actives raise or lower the signal. Summed up:
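Multiplexed HepG2 reporter assay, 24 h dosing. mRNA induction detected by RT-PCR plus capillary electrophoresis. Activity fitted in both directions against DMSO.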

Experiment [6] can be described thus: ATG_BRE_CIS: Attagene CIS-FACTORIAL HepG2 Assay for human Bone Morphogenetic Protein (BMP) Response Element (BRE) (AID 2282933). The note with it: HepG2 BMP response element reporter, Attagene transcription factor profiling; actives raise or lower the signal. Summed up:
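HepG2 cells transiently transfected with multiplexed cis-element reporter units were dosed with chemical for 24 h. Reporter mRNA was measured by RT-PCR with fluorescent labelling, HpaI digestion and capillary electrophoresis; bidirectional fitting relative to DMSO.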

Experiment [7] has as its target Retinoic acid receptor alpha (Homo sapiens) (UniProt P10276). Nature of the experiment: ATG_DR5_RAR_CIS: Attagene CIS-FACTORIAL HepG2 Assay for human Retinoic Acid Receptor Alpha (RARE), DR5 submotif (AID 2282934). The note with it: HepG2 Attagene cis-factorial RARE DR5 reporter, mRNA; actives raise or lower the signal. In short, it runs like this:
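Transient MRTU transfection of HepG2; 24 h compound treatment; TriZol RNA, oligo(dT) RT, PCR, FAM labelling, capillary electrophoresis. Bidirectional fit vs DMSO. Endogenous TF activity at DR5 RARE.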

The target in experiment [8] is Transcription factor E2F1 (Homo sapiens) (UniProt Q01094). The experiment can be described thus: ATG_E2F_CIS: Attagene CIS-FACTORIAL HepG2 Assay for human E2F Transcription Factor 1 (AID 2282935). As to conditions: HepG2 Attagene cis-reporter, E2F reporter RNA transcripts; actives raise or lower the signal. Summed up: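 Cis-element reporter mRNA induction in transiently transfected HepG2, 24 h exposure. Activity fitted in both directions relative to DMSO negative control.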
Chain of Transcription factor E2F1 (Homo sapiens) (Q01094 whole entry, looked up): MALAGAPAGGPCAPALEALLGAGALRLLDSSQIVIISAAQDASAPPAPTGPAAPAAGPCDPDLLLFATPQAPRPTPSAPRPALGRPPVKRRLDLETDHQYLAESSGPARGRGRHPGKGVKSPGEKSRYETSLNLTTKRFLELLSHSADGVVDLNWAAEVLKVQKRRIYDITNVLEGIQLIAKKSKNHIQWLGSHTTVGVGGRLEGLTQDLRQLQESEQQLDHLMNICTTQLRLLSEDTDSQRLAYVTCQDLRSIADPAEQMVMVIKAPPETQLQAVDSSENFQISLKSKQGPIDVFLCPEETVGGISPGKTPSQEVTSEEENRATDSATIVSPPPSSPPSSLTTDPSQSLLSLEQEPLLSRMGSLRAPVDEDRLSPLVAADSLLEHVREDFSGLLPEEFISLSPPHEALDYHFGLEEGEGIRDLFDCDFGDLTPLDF

The nature of experiment [9]: ATG_E_Box_CIS: Attagene CIS-FACTORIAL HepG2 Assay for human Enhancer Box (E-box) (AID 2282936). As to conditions: HepG2 E-box cis-reporter transcription, actives raise or lower the signal. In short, it runs like this: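 Cells: HepG2 (human liver), transient MRTU transfection. Exposure 24 h. RNA → oligo(dT) RT → PCR → 6-FAM label → HpaI → CE. Activity fitted both directions relative to DMSO.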

Experiment [10] is described as follows: ATG_M_61_CIS: Attagene CIS-FACTORIAL HepG2 Assay for M61 Transcription Factor (Internal Marker) (AID 2282937). The note with it: HepG2 Attagene CIS-FACTORIAL M61 internal marker reporter; actives raise or lower the signal. Summed up:
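Endogenous transcription factor activity in HepG2 is read through transiently transfected cis-element reporter units. After 24 h dosing, RNA undergoes reverse transcription, PCR and primer extension with 6-FAM before capillary electrophoresis; DMSO-referenced bidirectional fit.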

Experiment [11] in a line: ATG_EGR_CIS: Attagene CIS-FACTORIAL HepG2 Assay for human Early Growth Response 1 (EGR1) (AID 2282938). The note with it: HepG2 Attagene CIS-FACTORIAL EGR reporter mRNA; actives raise or lower the signal. Summed up: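 Activity is taken as induction or loss of reporter mRNA versus DMSO, fitted bidirectionally. Transcripts from cis-regulated reporter units in transiently transfected HepG2 were measured after 24 h by RT-PCR with capillary electrophoresis.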

Experiment [12] in a line: ATG_M_19_CIS: Attagene CIS-FACTORIAL HepG2 Assay for M19 Transcription Factor (Internal Marker) (AID 2282939). As to conditions: HepG2 Attagene CIS-FACTORIAL M19 internal marker reporter; actives raise or lower the signal. In short, it runs like this:
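HepG2 cells transiently transfected with cis-regulated multiple reporter transcription units were dosed for 24 h; reporter mRNA was quantified by RT-PCR, 6-FAM primer-extension labelling, HpaI digestion and capillary electrophoresis, with bidirectional fitting against DMSO baseline.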

Experiment [13] can be described thus: ATG_Ets_CIS: Attagene CIS-FACTORIAL HepG2 Assay for human Erythroblast Transformation Specific (ETS) (AID 2282941). The note with it: HepG2 ETS cis-reporter transcription, actives raise or lower the signal. Summed up: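 After transient cis-reporter transfection, HepG2 cells receive test chemical for 24 h. Reporter mRNA levels, measured by RT-PCR and capillary electrophoresis fluorescence, are analysed bidirectionally relative to the DMSO baseline.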

Experiment [14] concerns the target Hepatocyte nuclear factor 3-beta (Homo sapiens) (UniProt Q9Y261). The experiment can be described thus: ATG_FoxA2_CIS: Attagene CIS-FACTORIAL HepG2 Assay for human Forkhead box A2 (FOXA2) (AID 2282942). As to conditions: HepG2 cis-reporter transcription factor activity, 24 h; actives raise or lower the signal. In short, it runs like this: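 Reporter transcript induction is measured by fluorescence after capillary electrophoresis of RT-PCR products from HepG2 cells exposed 24 h. Cis-regulated reporter units report endogenous factor activity; curves fitted both directions against DMSO.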

A short description of experiment [15]: ATG_FoxO_CIS: Attagene CIS-FACTORIAL HepG2 Assay for human Forkhead box O (FoxO) (AID 2282943). As to conditions: HepG2 Attagene cis-reporter, FoxO element, mRNA; actives raise or lower the signal. Summed up:
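HepG2, transient MRTU transfection (cis element, endogenous TFs). Dose 24 h. TriZol RNA → oligo(dT) RT → PCR → 6-FAM primer extension → HpaI cut → CE. Gain/loss vs DMSO.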

Experiment [16] can be described thus: ATG_GATA_CIS: Attagene CIS-FACTORIAL HepG2 Assay for human GATA Binding Protein (AID 2282944). The note with it: HepG2 GATA cis-element reporter, Attagene multiplex mRNA; actives raise or lower the signal. Summed up:
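HepG2 cells transiently transfected with multiplexed cis-element reporter units reflecting endogenous transcription factor activity; reporter mRNA measured after 24 h dosing by RT-PCR, 6-FAM labeling, HpaI digestion and capillary electrophoresis. Bidirectional fitting versus DMSO baseline.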

Experiment [17] can be described thus: ATG_DR4_LXR_CIS: Attagene CIS-FACTORIAL HepG2 Assay for human Liver X Receptor (LXR), DR4 submotif (AID 2282929). As to conditions: HepG2 Attagene DR4 cis-reporter, mRNA transcription; actives raise or lower the signal. Summed up: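 Fluorescence intensity of labelled reporter cDNA fragments, separated by capillary electrophoresis, gives the signal. HepG2 cells bearing cis-regulated reporter constructs were treated 24 h; activity fitted bidirectionally relative to DMSO negative control.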

The target in experiment [18] is Aryl hydrocarbon receptor (Homo sapiens) (UniProt P35869). Nature of the experiment: ATG_Ahr_CIS: Attagene CIS-FACTORIAL HepG2 Assay for human Aryl Hydrocarbon Receptor (Ahr) (AID 2282930). The note with it: HepG2 AhR cis-factorial reporter transcription; actives raise or lower the signal. Summed up:
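Transient MRTU transfection of HepG2 → 24 h compound exposure → total RNA, oligo(dT) RT → PCR, 6-FAM extension, HpaI cut → CE fluorescence. DMSO = baseline; bidirectional curve fit.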

The nature of experiment [19]: ATG_AP_2_CIS: Attagene CIS-FACTORIAL HepG2 Assay for human Activator Protein 2 (AP-2) (AID 2282932). As to conditions: HepG2 AP-2 cis-reporter, Attagene transcription factor profiling; actives raise or lower the signal. Summed up:
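HepG2, transient MRTU transfection, cis-regulated reporters; 24 h compound exposure; RNA isolated, RT-PCR, 6-FAM labelling, HpaI digest, CE fluorescence. DMSO = negative control/baseline, bidirectional fit.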

Experiment [20] in a line: ATG_ERE_CIS: Attagene CIS-FACTORIAL HepG2 Assay for Estrogen Response Element (ERE) (AID 2282940). The note with it: HepG2 ERE cis-reporter, Attagene RNA transcript; actives raise or lower the signal. In short, it runs like this: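 HepG2 cells transiently transfected with cis-promoter-driven multiplexed reporter transcription units report endogenous TF activity. After 24 h compound exposure, reporter mRNA is quantified by RT-PCR with capillary electrophoresis fluorescence; bidirectional fitting versus DMSO baseline.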

One may read the AC50 as the concentration giving half of the maximal activity seen.

Chain of Retinoic acid receptor alpha (Homo sapiens) (P10276 whole entry, looked up): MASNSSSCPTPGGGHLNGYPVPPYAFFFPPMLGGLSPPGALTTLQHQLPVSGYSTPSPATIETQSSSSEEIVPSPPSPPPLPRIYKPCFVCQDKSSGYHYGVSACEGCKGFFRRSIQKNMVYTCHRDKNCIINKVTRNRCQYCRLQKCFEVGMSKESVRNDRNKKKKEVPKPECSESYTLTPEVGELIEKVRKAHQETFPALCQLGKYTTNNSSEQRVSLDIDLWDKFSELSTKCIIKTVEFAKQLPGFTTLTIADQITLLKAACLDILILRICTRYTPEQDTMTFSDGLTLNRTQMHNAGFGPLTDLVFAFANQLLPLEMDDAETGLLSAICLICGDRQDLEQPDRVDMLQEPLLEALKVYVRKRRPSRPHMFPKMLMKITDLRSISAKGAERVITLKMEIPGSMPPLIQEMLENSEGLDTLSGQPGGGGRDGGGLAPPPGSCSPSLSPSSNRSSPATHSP
Chain of Hepatocyte nuclear factor 3-beta (Homo sapiens) (Q9Y261 whole entry, looked up): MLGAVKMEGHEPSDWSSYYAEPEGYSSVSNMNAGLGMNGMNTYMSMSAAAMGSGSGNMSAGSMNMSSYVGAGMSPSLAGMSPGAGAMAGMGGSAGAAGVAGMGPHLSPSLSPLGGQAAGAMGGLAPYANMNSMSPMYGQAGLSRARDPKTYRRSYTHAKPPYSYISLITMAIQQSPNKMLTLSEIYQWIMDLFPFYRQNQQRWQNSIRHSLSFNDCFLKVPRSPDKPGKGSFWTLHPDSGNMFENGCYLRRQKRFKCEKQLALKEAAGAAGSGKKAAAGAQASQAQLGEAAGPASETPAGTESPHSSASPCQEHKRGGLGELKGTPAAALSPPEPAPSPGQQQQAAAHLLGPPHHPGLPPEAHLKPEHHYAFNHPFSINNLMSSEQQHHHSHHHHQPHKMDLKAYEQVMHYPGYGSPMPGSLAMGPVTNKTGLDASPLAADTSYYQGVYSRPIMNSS
Chain of Aryl hydrocarbon receptor (Homo sapiens) (P35869 whole entry, looked up): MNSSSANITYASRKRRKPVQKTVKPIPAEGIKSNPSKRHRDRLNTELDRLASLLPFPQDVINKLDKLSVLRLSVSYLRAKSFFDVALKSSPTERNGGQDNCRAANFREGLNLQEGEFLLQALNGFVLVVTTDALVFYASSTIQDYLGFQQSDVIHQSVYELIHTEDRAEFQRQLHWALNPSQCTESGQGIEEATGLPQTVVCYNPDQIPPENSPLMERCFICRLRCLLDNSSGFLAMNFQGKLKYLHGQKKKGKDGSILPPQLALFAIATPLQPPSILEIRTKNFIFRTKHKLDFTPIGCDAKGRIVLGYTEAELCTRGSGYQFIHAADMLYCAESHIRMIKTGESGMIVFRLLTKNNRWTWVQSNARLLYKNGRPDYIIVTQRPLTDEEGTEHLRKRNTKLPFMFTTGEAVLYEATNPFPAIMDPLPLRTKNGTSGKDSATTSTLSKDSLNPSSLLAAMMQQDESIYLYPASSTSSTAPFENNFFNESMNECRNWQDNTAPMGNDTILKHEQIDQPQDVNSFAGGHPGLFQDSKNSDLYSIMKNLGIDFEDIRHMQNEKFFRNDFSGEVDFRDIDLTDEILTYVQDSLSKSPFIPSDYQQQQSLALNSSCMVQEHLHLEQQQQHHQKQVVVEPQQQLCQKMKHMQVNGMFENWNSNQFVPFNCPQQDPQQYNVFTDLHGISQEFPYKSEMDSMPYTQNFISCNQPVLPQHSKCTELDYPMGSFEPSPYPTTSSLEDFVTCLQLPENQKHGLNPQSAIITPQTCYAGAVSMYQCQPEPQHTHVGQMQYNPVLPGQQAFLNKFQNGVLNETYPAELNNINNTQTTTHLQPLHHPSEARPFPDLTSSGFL
Chain of CCAAT/enhancer-binding protein beta (Homo sapiens) (P17676 whole entry, looked up): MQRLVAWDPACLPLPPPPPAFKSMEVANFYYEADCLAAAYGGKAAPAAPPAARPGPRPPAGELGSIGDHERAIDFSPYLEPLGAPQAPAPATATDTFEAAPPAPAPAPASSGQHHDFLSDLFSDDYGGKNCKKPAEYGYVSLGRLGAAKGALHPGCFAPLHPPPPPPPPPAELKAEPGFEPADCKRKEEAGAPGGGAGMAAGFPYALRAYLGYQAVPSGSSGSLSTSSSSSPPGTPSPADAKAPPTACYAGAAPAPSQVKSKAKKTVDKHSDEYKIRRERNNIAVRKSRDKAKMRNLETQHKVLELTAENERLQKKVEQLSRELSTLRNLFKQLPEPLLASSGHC

With `OCCCCl`, the compound was called inactive in [1], in experiment [2], in experiment [3], in experiment [4], in [5] and in [6]. The call in experiment [7], in [8], in [9], in experiment [10], in experiment [11] and in [12] was inactive. Besides, the compound was called inactive in experiment [13], in experiment [14], in [15] and in [16].
On to `CC(O)C#CC(C)O` (configuration not stated), for which the outcome in experiment [2], in [19], in experiment [7], in [8], in experiment [10] and in [12] was inactive. Besides, the call in [20] and in experiment [13] was inactive. Besides, the AC50 in experiment [3] is 179 µM (active); in [4], 176 µM (active); in experiment [17], 64.9 µM (active); in experiment [18], 72.8 µM (active); in experiment [5] it was 24.7 µM (active); in [6], 182 µM (active). Moreover, the AC50 was 185 µM (active) in experiment [9]; 82.9 µM (active) in [11]; 131 µM (active) in [14]; 63 µM (active) in [15]; 69.2 µM (active) in experiment [16].
As for `CCOC(C=C(C)CCC=C(C)C)OCC`, the outcome in experiment [1], in [2], in experiment [3], in experiment [4], in experiment [18] and in experiment [5] was inactive. In addition, the result in experiment [19], in experiment [6], in [7], in [8], in [9] and in experiment [11] was inactive. In addition, the compound was classed as inactive in experiment [12], in [13], in experiment [14], in experiment [15] and in experiment [16].
Turning to `c1ccc(C[P+](c2ccccc2)(c2ccccc2)c2ccccc2)cc1`, the AC50 is 0.132 µM (active) in [1] and 10.7 µM (active) in experiment [6]. Besides, the call in experiment [2], in experiment [3], in [4], in experiment [18], in [5] and in experiment [19] was inactive. Besides, the call in [7], in experiment [8], in [9], in experiment [11], in [20] and in experiment [13] was inactive. The compound was classed as inactive in experiment [14], in experiment [15] and in [16].
Consider `O=C1c2ccccc2C(=O)c2c(Cl)cccc21`, for which the outcome in experiment [1], in experiment [2], in [3], in experiment [4], in experiment [18] and in experiment [5] was inactive. Besides, the compound was classed as inactive in [6], in [7], in experiment [8], in [9], in experiment [11] and in experiment [13]. For the same compound, the compound was classed as inactive in [14] and in [15].
As to `O=C1C=CC(=O)N1c1ccccc1`, the outcome in experiment [1], in experiment [2], in experiment [3], in experiment [4], in [18] and in experiment [5] was inactive. Also, the result in experiment [19], in [6], in experiment [7], in experiment [8], in experiment [9] and in experiment [11] was inactive. In addition, the call in experiment [12], in experiment [20], in [14], in experiment [15] and in experiment [16] was inactive.
Turning to `Cc1cc(C)c(O)c(C(C)(C)C)c1`, the compound was called inactive in [1], in [2], in experiment [3], in [18], in experiment [19] and in experiment [6]. For the same compound, the compound was classed as inactive in experiment [7], in [8], in experiment [9], in experiment [10], in [11] and in experiment [12]. Moreover, the outcome in experiment [20], in experiment [13], in [14] and in [15] was inactive. For the same compound, in experiment [4], the AC50 was 100 µM (active).
